Targets with the largest changes are over-represented here; the source holds about 21,000 in all.
Target: XPOT_O43592_877_HIVPACFLAPLK (UniProt O43592)
Experiment: probe-labelled cysteine peptide fold change vs DMSO (competition) (log2 fold change); higher = less target engagement (more negative = stronger competition)
Details: THP-1, incubation time: 4 h
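Note: competitive chemoproteomic profiling in live THP-1 cells with an iodoacetamide desthiobiotin (IA-DTB) probe, comparing probe-labelled peptide intensities in compound-treated cells against DMSO-treated controls.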

UniProt O43592, sequence (O43592 whole entry, looked up): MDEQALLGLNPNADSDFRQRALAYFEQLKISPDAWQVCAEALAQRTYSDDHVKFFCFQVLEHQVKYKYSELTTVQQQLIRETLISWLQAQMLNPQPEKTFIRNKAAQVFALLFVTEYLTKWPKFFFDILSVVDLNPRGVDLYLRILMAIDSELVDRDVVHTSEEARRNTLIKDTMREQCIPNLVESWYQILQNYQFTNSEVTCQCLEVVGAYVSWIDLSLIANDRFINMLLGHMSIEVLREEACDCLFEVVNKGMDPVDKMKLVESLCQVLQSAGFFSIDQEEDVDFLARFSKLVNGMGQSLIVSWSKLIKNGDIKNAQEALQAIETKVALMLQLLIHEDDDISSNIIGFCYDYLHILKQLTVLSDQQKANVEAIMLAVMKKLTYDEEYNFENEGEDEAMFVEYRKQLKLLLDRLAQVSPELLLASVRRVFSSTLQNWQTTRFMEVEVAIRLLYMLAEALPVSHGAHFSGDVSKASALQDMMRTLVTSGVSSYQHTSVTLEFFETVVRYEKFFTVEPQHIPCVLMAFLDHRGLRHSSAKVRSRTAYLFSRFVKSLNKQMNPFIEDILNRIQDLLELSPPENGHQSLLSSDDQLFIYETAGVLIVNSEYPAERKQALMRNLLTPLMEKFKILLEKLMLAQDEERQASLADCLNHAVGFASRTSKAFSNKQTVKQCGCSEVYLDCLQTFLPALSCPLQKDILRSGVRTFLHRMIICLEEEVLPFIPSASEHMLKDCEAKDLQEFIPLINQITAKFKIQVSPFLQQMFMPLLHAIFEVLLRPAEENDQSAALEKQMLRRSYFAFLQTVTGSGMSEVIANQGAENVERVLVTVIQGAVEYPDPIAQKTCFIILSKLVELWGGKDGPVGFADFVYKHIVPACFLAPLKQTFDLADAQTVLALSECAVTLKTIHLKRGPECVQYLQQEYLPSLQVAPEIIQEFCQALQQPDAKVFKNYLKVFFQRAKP

With `CC1Cc2ccccc2N1C(=O)C1CCCN(C(=O)CCl)C1` (mixture of isomers) [TRIM25 ligand 11 (diastereomer mixture)] as the molecule, how does the “probe-labelled cysteine peptide fold change” value (10 µM) read?
The value was 0.0433.

And the “probe-labelled cysteine peptide fold change” value (50 µM)?
The value was 0.0734.
